# Only some compounds are listed: those with a hit (about 3.4% of all), similar ones and a draw of the others.
# PAFAH1B2 inh = blocks human PAF acetylhydrolase 1b catalytic subunit 2. P68402. recombinant PAFAH1B2, FP-rhodamine activity probe, fluorescence polarization. inhibition, % at 3.39 µM. 1.2% of 340,000 active. AID 492953;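 active means inhibition above the mean of all tested compounds plus 3 SD, cut at about 24% in these data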;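 further: 0% = enzyme with DMSO and 100% = wells lacking PAFAH1B2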
# Target sequence (P68402 whole entry, looked up): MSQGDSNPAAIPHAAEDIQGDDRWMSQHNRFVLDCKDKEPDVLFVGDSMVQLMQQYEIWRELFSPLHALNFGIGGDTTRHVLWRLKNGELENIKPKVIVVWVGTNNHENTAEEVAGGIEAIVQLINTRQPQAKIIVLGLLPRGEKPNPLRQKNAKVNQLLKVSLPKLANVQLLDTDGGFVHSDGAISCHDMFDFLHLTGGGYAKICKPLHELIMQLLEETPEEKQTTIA
# pPAFAH inh = pPAFAH (human) enzyme inhibition. Q13093. recombinant pPAFAH, FP-rhodamine probe fluorescence polarization. inhibition, % at 3.39 µM. 1.5% of 330,000 active. AID 463082;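 active means inhibition above the mean inhibition across the screen plus 3 SD, cut at about 25% in these data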;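 further: inhibitors block binding of the rhodamine activity-based probe so polarization drops; 0% = enzyme with DMSO and 100% = wells lacking pPAFAH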
# PAFAH2 inh = PAFAH2 (human) inhibition; 0.99% of 340,000 active; recombinant PAFAH2, FP-rhodamine activity probe, fluorescence polarization; Q99487; inhibition, % at 3.39 µM;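 active means inhibition above the mean over all tested compounds plus 3 SD, cut at about 30% in these data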;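 further: inhibitors block probe labeling of enzyme so polarization drops; 0% = enzyme with DMSO and 100% = wells lacking PAFAH2 protein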
# PP1 counter = counter-screen for PP5 inhibitors: inhibitors of human PP1-alpha. 0.9% of 320,000 active. purified PP1alpha, OMFP fluorescence. inhibition, % at 6.7 µM. AID 2235;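 active means inhibition above the mean inhibition of all tested compounds plus 3 SD, computed separately for each screening campaign, cut at about 15% in these data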
# PP5 primary = blocks human protein phosphatase 5 activity; inhibition, % at 6.7 µM; 0.18% of 320,000 active; purified PP5c, OMFP substrate fluorescence; P53041;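 active means inhibition above the campaign's mean inhibition across all tested compounds plus 3 SD, cut at about 9.5% in these data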;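 further: 0% = DMSO only and 100% = 100 µM cantharidin control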
# PAFAH1B3 inh = blocks human PAF acetylhydrolase 1B catalytic subunit 3; Q15102; inhibition, % at 3.39 µM; recombinant PAFAH1B3, FP-rhodamine probe, fluorescence polarization; 0.28% of 340,000 active;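 active means inhibition above the screen-wide average of all tested compounds plus 3 SD, cut at about 25% in these data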;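 further: 0% = enzyme with DMSO only and 100% = wells lacking PAFAH1B3 protein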
# Target sequence (Q15102 whole entry, looked up): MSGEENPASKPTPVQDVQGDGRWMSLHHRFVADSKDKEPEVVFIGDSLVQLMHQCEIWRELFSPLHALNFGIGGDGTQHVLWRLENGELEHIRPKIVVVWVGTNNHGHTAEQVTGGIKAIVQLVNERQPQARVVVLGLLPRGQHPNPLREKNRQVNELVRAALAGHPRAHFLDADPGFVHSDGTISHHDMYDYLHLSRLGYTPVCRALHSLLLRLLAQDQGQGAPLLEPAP
# * marks the source's active call; other numbers are inactive results; · = no result given.
SMILES,PAFAH1B2 inh,pPAFAH inh,PAFAH2 inh,PP1 counter,PP5 primary,PAFAH1B3 inh
O=C(N[C@@H](Cc1ccc(O)cc1)C(=O)O)c1ccncc1,14.5,1.0,-9.2,-5.1,-2.2,0.1
COc1cc(C2C(C(=O)c3cc4ccccc4o3)=C(O)C(=O)N2c2cc(C)on2)cc(OC)c1OC (stereo not drawn),4.8,8.0,-1.5,17.2*,2.2,4.6
CCn1c(C(=O)OC)cc2c1ccn2-c1ccc(F)cc1,2.3,9.1,0.2,3.0,4.3,-2.0
CN(C(=O)COC(=O)c1ccc2ccccc2n1)c1ccccc1,-2.0,6.7,3.7,·,·,8.4
O=C(C1CCCN1C(=O)c1cccs1)N1CCN(S(=O)(=O)c2ccc(F)cc2)CC1 (stereo not drawn),28.8*,1.7,-3.0,-1.4,-1.5,11.0
CSCCC(NS(=O)(=O)c1cccc(C(F)(F)F)c1)C(=O)Nc1ccccc1N1CCCC1 (stereo not drawn),26.3*,10.1,6.2,-0.8,2.4,2.6
COC(=O)CCC(=O)OC1(C)C(=O)C2=CN(Cc3ccco3)C(c3ccc(OC)cc3)=CC2=C(Br)C1=O (stereo not drawn),·,24.9*,·,0.2,2.8,·
CCn1c(SCC(=O)NC2CC2)nnc1-c1ccc(F)cc1,-0.5,-1.1,1.8,1.5,1.8,5.1
Oc1ccc2ccccc2c1/C=N/Nc1ccccc1,10.3,7.6,5.2,-2.5,2.0,3.1
Cc1ccc(S(=O)(=O)Nc2ccncc2)c(C)c1N(C)S(=O)(=O)c1ccc(Cl)cc1,3.9,-0.7,-1.6,0.7,2.9,3.4
Cc1ccc(NS(=O)(=O)c2ccc(CCC(=O)NCCO)cc2)cc1,1.3,24.9*,4.1,-2.2,-1.8,1.4
CC(C)(C)CN1C(=O)C(=O)NC[C@@H]1Cc1ccc(O)cc1,3.6,2.9,3.1,-1.4,1.7,9.1
Cc1ccc(Cn2nnc3c(=O)[nH]c(C4CCN(S(=O)(=O)c5ccc(F)cc5)CC4)nc32)cc1,1.4,9.6,4.1,14.3,1.6,-4.7
CCCCn1c(N)c(N(CC(C)C)C(=O)c2ccc(S(=O)(=O)N3CCC(C)CC3)cc2)c(=O)[nH]c1=O,1.3,31.9*,-1.0,6.7,0.6,2.3
O=C(CN1C(=O)CCC1=O)Nc1ccc(Br)cc1,0.5,5.2,-5.7,-1.1,-1.9,1.8
Cc1nn(-c2ccc(F)cc2)c(Cl)c1/C=C/C(=O)OCC(=O)Nc1ccc(F)cc1F,0.7,-0.9,14.3,-1.7,4.1,-2.9
O=C(O)c1ccn2c(C(=O)c3ccc(Cl)cc3)c(-c3ccccc3)cc2c1,59.0*,17.9,8.1,10.3,1.5,-2.6
CCCCC1=CC2=C(c3ccco3)C(=O)C(C)(OC(=O)c3ccc(OC)cc3)C(=O)C2=CN1Cc1ccco1 (stereo not drawn),6.6,16.4,10.8,16.1*,1.7,8.3
O=C(NCc1cccnc1)c1ccc(S(=O)(=O)Nc2ccccc2)cc1,3.6,24.4,2.1,-1.3,-2.1,5.5
OCCC1CN(Cc2c(F)cccc2Cl)CCN1C1CCCCC1 (stereo not drawn),-3.9,32.5*,-5.3,1.2,-3.7,-0.8
O=C(O)CCCNS(=O)(=O)c1ccc2c(c1)OCCCO2,2.1,6.5,-0.9,-2.5,0.6,-2.9
Cc1ccc(S(=O)(=O)N2CCOCC2)cc1NC(=O)COc1ccccc1Cc1ccccc1,1.7,25.9*,-0.1,·,·,1.1
CCOC(=O)N1CCN(C(=O)c2oc3ccc(S(=O)(=O)N4CC(C)CC(C)C4)cc3c2C)CC1 (stereo not drawn),-4.4,8.2,4.6,-0.1,1.8,8.1
Cc1cccc2c1N(CCCOc1ccc(C(C)(C)C)cc1)C(=O)C2=O,-4.8,17.0,1.4,14.4,2.6,4.1
CCn1c(C(=O)O)c(CC(=O)Nc2ccc(Br)cc2C)c2ccccc21,3.7,6.9,0.9,5.2,1.0,9.2
SMILES,PAFAH1B2 inh,pPAFAH inh,PAFAH2 inh,PP1 counter,PP5 primary,PAFAH1B3 inh
Cc1cc(N/N=C/c2ccccc2)nc(NCc2ccccc2)n1,-11.5,3.3,2.5,5.8,3.0,11.8
COC(=O)c1ccccc1NC(=O)CN1CCC(C(=O)c2ccc3c(c2)OCCO3)CC1,4.2,32.6*,1.4,1.4,4.3,5.3
Cc1cc(NC(=O)CCN2CC(C)OC(C)C2)ccc1Br (stereo not drawn),5.1,·,-7.2,·,·,0.3
CC(Sc1nnc(NCc2ccccc2)s1)C(=O)Nc1ccc2c(c1)C(=O)c1ccccc1C2=O (stereo not drawn),18.8,16.1,-31.2,16.5*,3.1,0.0
CC(C)(C)c1ccc(NC(=O)N2CCCN(c3ccc([N+](=O)[O-])cn3)CC2)cc1,25.4*,6.0,3.7,0.6,0.5,1.3
OC(CNc1nc(-c2cccnc2)nc2ccccc12)c1ccccc1 (stereo not drawn),7.8,3.9,4.5,5.1,2.8,7.2
Cc1cc2cc(C(c3nnnn3Cc3ccco3)N3CCc4ccccc43)c(=O)[nH]c2cc1C (stereo not drawn),3.1,30.4*,11.2,6.0,3.9,6.8
O=[N+]([O-])c1ccc2c(c1)C(N1CCOCC1)/C(=C/COc1ccc(Cl)cc1Cl)O2 (stereo not drawn),24.4*,7.2,9.0,0.7,2.2,0.2
Cc1nc(SCCC(=O)O)c2cc(-c3ccccc3)sc2n1,49.8*,1.8,-2.1,-4.7,0.9,-2.7
Cc1ccc(NS(=O)(=O)c2ccc3c(c2)C(=O)c2ccccc2C3=O)c(C)c1,2.4,32.0*,10.7,3.2,2.3,12.1
Cc1ccc(S(=O)(=O)N2[C@@H](c3ccc(C(C)C)cc3)C(C(=O)O)=C[C@H]2C(C)(C)C)cc1,27.7*,13.4,4.5,·,·,-2.7
CCOc1ccc(NS(=O)(=O)c2cc3c4c(c2)C(C)C(=O)N4CCC3)cc1 (stereo not drawn),2.4,25.9*,2.7,3.7,1.1,4.5
CCCNC(=O)c1ccc2c(=O)c(O)c(-c3ccc(OC)cc3)[nH]c2c1,1.7,13.2,-16.0,0.2,2.0,13.8
CCC(C)[C@H](NC(=O)NCc1cccnc1)C(=O)OC (stereo partly drawn),9.8,-0.4,6.5,-3.9,-2.0,8.3
COc1ccc(NC(=O)Nc2nnc(-c3ccccc3SCc3ccccc3)s2)cc1,-2.5,5.8,4.5,18.5*,3.2,7.1
CCOc1ccccc1NC(=O)NC1CCCc2ccccc21 (stereo not drawn),1.4,2.6,-5.8,-2.3,0.3,-10.2
CCOC(=O)c1oc2ccccc2c1CN1CCCCC1,7.4,4.0,2.8,-4.0,-0.7,3.4
Cc1nn(-c2ccccc2)c2c1CC(=O)Nc1ccccc1-2,31.1*,·,-3.6,·,·,14.6
COc1ccc(CCNC(=O)COc2ncnc3ccccc23)cc1OC,1.7,2.5,-1.9,-2.0,-0.5,5.3
COc1ccc(NS(=O)(=O)c2cccc(C(=O)NNC(=O)c3ccc(NC(C)=O)cc3)c2)cc1,-0.6,25.8*,0.8,-5.6,1.9,3.0
Cc1ccc(SCc2nc3ccccc3n2CC(=O)Nc2ccccc2)cc1,13.6,-2.6,-2.6,1.2,3.7,3.1
COc1cc(/C=N/NC(=O)c2ccncc2)ccc1OC(=O)c1cccc(Br)c1,-0.8,-14.5,-20.1,3.4,2.3,-1.6
CC1(c2ccccc2)NC(=O)N(CC(=O)Nc2cccc(/C=C/c3ccccn3)c2)C1=O (stereo not drawn),-2.2,-7.3,1.1,1.4,4.4,-0.1
CC(NC(=O)c1cccc(S(=O)(=O)N(C)C)c1)C1CC2CCC1C2 (stereo not drawn),6.7,5.9,18.4,2.5,-0.7,-0.7
CC1CCC(NC(=O)c2cccc(S(=O)(=O)N3CCN(C)CC3)c2)CC1 (stereo not drawn),25.5*,3.6,4.7,-2.6,0.4,3.6

# From PubChem
